From PubChem
Hits are enriched below; roughly 5.6% of the tested compounds scored in any of these assays.
CtBP-E1A inh = qHTS Assay for Inhibitors of the CtBP/E1A Interaction; 0.49% of 340,000 active; CtBP / adenovirus E1A interaction (AlphaScreen); AID 651724, 2012; activity change, % (no concentration beside the values); AlphaScreen GST-E1A/His-CtBP binding, 1536-well; active compounds read low; in the data active = activity change below about -65%; inconclusive = mostly about -30% to -63%
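Steps: dispense buffer (Tris pH 8.0, NaCl 300 mM, TCEP 1 mM, BSA, Tween 20); add 5X protein mix (GST-E1A, His-CtBP, 125 nM each); pin 23 nL compound; 2 h at 37 °C, dark; add 5X beads (50 ug/mL); 1 h; read.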
Gal4-VP16 FLuc = VP16 counterscreen qHTS for inhibitors of ROR gamma transcriptional activity; AID 2546, 2010; Drosophila S2 Gal4-VP16 UAS-luciferase, luminescence, 20 h; 3.5% of 310,000 active; Potency, µM (highest dose often 53.6 µM), usual class: inhibitors;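 note: Gal4-VP16 expression switched on by copper sulfate through the metallothionein promoter; nearly all actives have a fitted effect of over 50% in size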
Six1-Eya2 inh = qHTS Assay for Inhibitors of the Six1/Eya2 Interaction; Homeobox protein SIX1 (Homo sapiens) + Protein phosphatase EYA2 (Homo sapiens), …; AlphaScreen GST-Six1/His-Eya2 binding, biochemical; active compounds read low; activity change, % (test concentration not listed); 0.56% of 360,000 active; in the data active = activity change below about -65%; inconclusive = mostly about -30% to -63%
Target sequence (O00167 whole entry, looked up): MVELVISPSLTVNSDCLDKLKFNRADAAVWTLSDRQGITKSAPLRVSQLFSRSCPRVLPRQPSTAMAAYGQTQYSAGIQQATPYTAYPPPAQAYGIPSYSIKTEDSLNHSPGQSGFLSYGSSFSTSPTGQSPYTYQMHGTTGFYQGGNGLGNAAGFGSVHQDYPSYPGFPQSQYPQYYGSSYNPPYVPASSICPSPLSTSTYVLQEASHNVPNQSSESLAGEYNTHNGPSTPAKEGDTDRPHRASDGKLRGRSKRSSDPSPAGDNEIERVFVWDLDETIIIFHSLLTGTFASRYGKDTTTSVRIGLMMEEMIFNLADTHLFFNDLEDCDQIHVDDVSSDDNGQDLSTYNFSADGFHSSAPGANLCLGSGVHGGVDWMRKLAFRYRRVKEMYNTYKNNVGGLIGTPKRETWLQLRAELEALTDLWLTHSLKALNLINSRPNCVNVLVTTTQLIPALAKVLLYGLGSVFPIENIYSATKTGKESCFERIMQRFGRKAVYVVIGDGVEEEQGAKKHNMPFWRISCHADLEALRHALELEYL
Target sequence (Q15475 whole entry, looked up): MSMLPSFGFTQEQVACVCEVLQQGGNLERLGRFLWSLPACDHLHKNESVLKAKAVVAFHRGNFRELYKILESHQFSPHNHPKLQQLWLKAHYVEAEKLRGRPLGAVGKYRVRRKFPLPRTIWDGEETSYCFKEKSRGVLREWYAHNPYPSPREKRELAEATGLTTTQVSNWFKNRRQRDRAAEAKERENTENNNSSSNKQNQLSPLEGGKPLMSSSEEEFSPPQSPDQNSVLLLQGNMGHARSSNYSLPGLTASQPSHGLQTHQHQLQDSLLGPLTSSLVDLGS
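GST-Six1 + His-Eya2 (5X stock: 250/500 nM); Tris pH 8.0, 300 mM NaCl, 0.05% BSA, 0.02% Tween 20; GSH donor/Ni acceptor beads; 1 h 37 °C dark; AlphaScreen readout.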
RORgamma inh = qHTS for inhibitors of ROR gamma transcriptional activity; 5.4% of 310,000 active; Drosophila S2 Gal4-RORgamma UAS-luciferase reporter, 20 h; Potency, µM (doses to about 53.6 µM), usual class: inhibitors; note: nearly all actives have a fitted effect of over 60% in size
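Schneider cells (Drosophila), stable Gal4 DBD–ROR gamma + UAS-luc; 1 hr cmpd preincubation; Cu2+ induction 700 uM final; 20 hr ambient; luminescence.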
PKM2 activator = qHTS Assay for Activators of Human Muscle isoform 2 Pyruvate Kinase; Pyruvate kinase PKM (Homo sapiens), P14618; purified PKM2, Kinase-Glo ATP luminescence, activation; response scale: 0% is enzyme alone, no compound; Potency, µM (doses to about 57.5 µM), actives largely listed as activators; 0.34% of 260,000 active; note: nearly all actives have a fitted effect of over 55% in size
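Purified hPK-M2 (>95% pure) converted ADP (0.1 mM final) to ATP with 0.5 mM PEP in 50 mM imidazole pH7.2, KCl, MgCl2, Tween 20, BSA; 1 h at room temperature. ATP detected by Kinase-Glo luminescence.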
Of the large screens only hits and unclear results are named; the others gave an inactive call; ! = not confirmed by another sample. Unless noted, calls come from the whole dose curve; as a rule, active = well fitted curve in the direction sought with a large enough effect; inconclusive = small, poorly fitted or top-dose-only effect, or another doubt; inactive = no such curve, though single readings can be large; an effect the other way counts as inactive or inconclusive.

CCOC(=O)CCN1C(=O)[C@H]2[C@@H]3[C@H](O)[C@H](O)CC(=O)[C@H]3CC[C@H]2C1=O	none (no result: CtBP-E1A inh, Six1-Eya2 inh, PKM2 activator)
CCOC(=O)c1ccccc1NC(=O)c1cc2ccccc2o1	none (no result: CtBP-E1A inh)
Cc1cccc(NC(=S)N2N=CCC2c2ccccc2)c1 (stereo not drawn)	Gal4-VP16 FLuc inconclusive
Cc1ccc2oc(=O)c(/C=C(\O)c3ccco3)nc2c1	Gal4-VP16 FLuc inconclusive, RORgamma inh 10µM
S=C(NC1CC1)N1CCN(c2ccc(Cl)cc2)CC1	none
O=C(Nc1nccs1)c1ccc(Cl)s1	RORgamma inh 10µM
COc1ccc(C(O)P(=O)(OCCC(C)C)c2ccc(N(C)C)cc2)cc1 (stereo not drawn)	none (no result: PKM2 activator)
CC(C)CC(=O)NC(=S)NCCc1ccccc1	Gal4-VP16 FLuc 7.94µM, RORgamma inh 1.78µM
CCOCCCNC(=O)c1cc2c(s1)-c1ccccc1SC2	none (no result: PKM2 activator)
N#CCCNc1c(Cl)cc(Cl)cc1C(=O)O	none
Oc1ccccc1CNc1ccc(OC(F)(F)F)cc1	Gal4-VP16 FLuc inconclusive (no result: CtBP-E1A inh)
CCCS/C(N)=N/N=C/c1cc(C)ccc1O	Gal4-VP16 FLuc 2µM, RORgamma inh 0.89µM
COc1cc(C(=O)Nc2cc3c(cc2N2CCCCC2)n(C)c(=O)n3C)cc(OC)c1OC	RORgamma inh inconclusive (no result: CtBP-E1A inh, PKM2 activator)
Cc1nc2ccccc2n1Cc1ccc(Br)cc1	none (no result: Gal4-VP16 FLuc, RORgamma inh, PKM2 activator)
COc1ccc(NC(=O)/C(Cl)=C(/Cl)S(=O)(=O)Cc2ccc(C)cc2)cn1	CtBP-E1A inh inconclusive, Gal4-VP16 FLuc 3.2µM, Six1-Eya2 inh inconclusive, RORgamma inh 4.5µM
CC(Sc1nc2ccccc2c(=O)n1CCCN1CCOCC1)C(=O)N1CCc2ccccc21 (stereo not drawn)	none (no result: Gal4-VP16 FLuc, RORgamma inh, PKM2 activator)
Oc1ccc(-c2csc(Nc3ccccn3)n2)c(O)c1	Gal4-VP16 FLuc inconclusive, RORgamma inh 11µM (no result: CtBP-E1A inh)
CC(=O)Nc1nnc(SCC(=O)N2CCCc3ccccc32)s1	none
Cn1nnnc1SCC(=O)Nc1nc(-c2ccccc2)c(-c2ccccc2)o1	Gal4-VP16 FLuc inconclusive, RORgamma inh 10µM
CCOC(=O)CNC(=O)CSc1nc(N)cc(N)n1	none
O=C(N[C@H]1CCCc2ccccc21)O[C@@H]1C(=O)c2cc(Br)ccc2O[C@H]1c1ccc2c(c1)OCO2	none (no result: CtBP-E1A inh, Six1-Eya2 inh, PKM2 activator)
Nc1nonc1-n1nnc(C(=O)N/N=C/c2cc(Br)cs2)c1-c1ccccc1	Gal4-VP16 FLuc 5µM, RORgamma inh 6.3µM
O=S1(=O)C=C(Sc2nnc(-c3ccccc3)o2)c2ccccc21	Gal4-VP16 FLuc 3.16µM, RORgamma inh 1.78µM
CC(C)n1c(-c2ccc(C(C)(C)C)cc2)n[nH]c1=S	Gal4-VP16 FLuc 10µM, RORgamma inh 4.5µM
CN(CC1COc2ccccc2O1)C(=S)NC1CCCCC1 (stereo not drawn)	Gal4-VP16 FLuc inconclusive, RORgamma inh 13µM
Cc1nc(CS(=O)(=O)c2ccc(Cl)cc2)cc(Sc2ccc(Cl)cc2)n1	Gal4-VP16 FLuc 11µM, RORgamma inh inconclusive
N#CC(C(=S)Nc1ccccc1)c1nc2ccccc2[nH]1 (stereo not drawn)	Gal4-VP16 FLuc 2.5µM, RORgamma inh 1.1µM (no result: CtBP-E1A inh)
COc1ccccc1-n1c(-c2ccc(Cl)cc2)c[nH]c1=S	Gal4-VP16 FLuc 7.1µM, RORgamma inh 2.8µM (no result: CtBP-E1A inh)
S=C(Nc1ccc(Cl)cc1Cl)Nc1ccccc1Oc1ccccc1	Gal4-VP16 FLuc inconclusive, RORgamma inh 10µM
CC(=O)Cc1nsc(NC(=O)c2cn(-c3ccccc3)nc2-c2ccc(Br)cc2)n1	Gal4-VP16 FLuc 14.1µM, RORgamma inh inconclusive
Cc1c(NC(=O)CSC(=S)N2CCCC2)c(=O)n(-c2ccccc2)n1C	none (no result: Gal4-VP16 FLuc, RORgamma inh, PKM2 activator)
Cc1cccc(NC(=S)NCC(c2cccnc2)N(C)C)c1 (stereo not drawn)	none
COc1ccc(NC(=S)NCCC(c2ccccc2)c2ccccc2)c(OC)c1	Gal4-VP16 FLuc 3.2µM, RORgamma inh 4µM
CC(=O)c1c(C)[nH]c(-c2ccccc2)nc1=S	Gal4-VP16 FLuc inconclusive, RORgamma inh 3.2µM
COc1ccc(CCNC(=O)COc2ncnc3cc([N+](=O)[O-])ccc23)cc1	none
OC(CNCc1ccccc1F)(c1ccc(F)cc1)c1ccc(F)cc1	Gal4-VP16 FLuc inconclusive, RORgamma inh 7.94µM
COc1cccc([C@@H]2Oc3ccc(OC)cc3C(=O)[C@H]2O)c1	Gal4-VP16 FLuc inconclusive, RORgamma inh 13µM!
COc1ccc(NC(=O)CC(C)C)c([N+](=O)[O-])c1	none
O=C(N/N=C/c1cn(-c2ccccc2)nc1-c1ccccc1)c1ccco1	Gal4-VP16 FLuc 10µM, RORgamma inh 6.3µM
O=C(COc1ccccc1Cl)NCCCNC(=O)c1cnccn1	none (no result: PKM2 activator)
NS(=O)(=O)c1ccc(CCNC(=O)COC(=O)C2CCN(c3ccc(C(F)(F)F)cn3)CC2)cc1	none (no result: Gal4-VP16 FLuc, RORgamma inh, PKM2 activator)
COc1cc2[nH]c(=S)nc(NCCc3ccc(C)cc3)c2cc1OC	CtBP-E1A inh -87, Gal4-VP16 FLuc 6.3µM, Six1-Eya2 inh inconclusive, RORgamma inh 0.89µM
COCCCn1c(C23CC4CC(CC(C4)C2)C3)n[nH]c1=S	Gal4-VP16 FLuc 6.3µM, RORgamma inh 5µM (no result: CtBP-E1A inh)
Cc1ccc(S(=O)(=O)N2CCN(c3ccnc4cc(Cl)ccc34)CC2)cc1	Gal4-VP16 FLuc 16µM, RORgamma inh inconclusive
CC(C)CNC(=S)NC1CC2CCC(C1)N2Cc1ccccc1 (stereo not drawn)	Gal4-VP16 FLuc inconclusive, RORgamma inh 10µM
Cc1cc(N/N=C/c2ccc([N+](=O)[O-])o2)nc2ccccc12	Gal4-VP16 FLuc inconclusive, RORgamma inh 11µM
Cc1csc(=O)n1CC(=O)OCC(=O)c1ccc(Br)cc1	none (no result: Gal4-VP16 FLuc, RORgamma inh, PKM2 activator)
CCOC(=O)c1cc(NC(=O)c2ccccc2)c(=O)n2c1oc1ccccc12	none (no result: CtBP-E1A inh)
Cc1cc(C)nc(N/N=C/c2cccc(Cl)c2)n1	RORgamma inh 11.2µM (no result: CtBP-E1A inh)
O=C1c2ccccc2C(c2nnnn2Cc2ccccc2)N1Cc1cccnc1 (stereo not drawn)	none (no result: Gal4-VP16 FLuc, RORgamma inh, PKM2 activator)
O=C(NCCN1C(=O)S/C(=C\c2cccs2)C1=O)c1ccc(=O)[nH]c1	PKM2 activator 4.5µM (no result: CtBP-E1A inh, Six1-Eya2 inh)
CC(=O)C1=C(C)NC(SCC(=O)c2ccc(Cl)cc2Cl)=C(C#N)C1c1ccco1 (stereo not drawn)	Gal4-VP16 FLuc 4.47µM, RORgamma inh inconclusive
Cc1ccc(NC(=S)NC(C)(C)C)c([N+](=O)[O-])c1	Gal4-VP16 FLuc 7.94µM, RORgamma inh 3.16µM
